Reference: ChEMBL document CHEMBL1961873, “Compounds: GSK PKIS; Assays: Nanosyn kinase panel” (2012)

Legend:
[1] = molecular target: Tyrosine-protein kinase receptor UFO (Homo sapiens) (UniProt P30530); settings: at 1 µM
[2] = molecular target: Tyrosine-protein kinase Blk (Homo sapiens) (UniProt P51451); settings: at 0.1 µM
[3] = molecular target: Tyrosine-protein kinase Blk (Homo sapiens) (UniProt P51451); settings: at 1 µM
[4] = molecular target: T1, Cytoplasmic tyrosine-protein kinase BMX (Homo sapiens) (UniProt P51813); settings: at 0.1 µM
T1 sequence (whole entry): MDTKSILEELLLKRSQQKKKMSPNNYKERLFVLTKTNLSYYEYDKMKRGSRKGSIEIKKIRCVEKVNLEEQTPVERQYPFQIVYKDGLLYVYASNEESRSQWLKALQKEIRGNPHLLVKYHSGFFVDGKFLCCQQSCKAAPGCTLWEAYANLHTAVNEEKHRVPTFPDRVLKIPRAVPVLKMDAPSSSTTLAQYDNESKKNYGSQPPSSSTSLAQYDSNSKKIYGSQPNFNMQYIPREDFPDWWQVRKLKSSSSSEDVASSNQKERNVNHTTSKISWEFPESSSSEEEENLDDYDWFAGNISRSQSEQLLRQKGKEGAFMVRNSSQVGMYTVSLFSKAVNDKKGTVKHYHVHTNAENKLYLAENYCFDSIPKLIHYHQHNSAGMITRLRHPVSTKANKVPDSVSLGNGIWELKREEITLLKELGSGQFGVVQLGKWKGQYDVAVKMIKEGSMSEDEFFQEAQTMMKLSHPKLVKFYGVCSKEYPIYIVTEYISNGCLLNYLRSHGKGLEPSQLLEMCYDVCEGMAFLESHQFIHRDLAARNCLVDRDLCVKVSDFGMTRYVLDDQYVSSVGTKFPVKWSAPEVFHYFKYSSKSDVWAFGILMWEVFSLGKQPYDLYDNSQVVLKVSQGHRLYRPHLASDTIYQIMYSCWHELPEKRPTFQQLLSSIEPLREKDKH

[5] = molecular target: T1, Cytoplasmic tyrosine-protein kinase BMX (Homo sapiens); settings: at 1 µM
[6] = molecular target: Protein-tyrosine kinase 6 (Homo sapiens) (UniProt Q13882); settings: at 0.1 µM
[7] = molecular target: Protein-tyrosine kinase 6 (Homo sapiens) (UniProt Q13882); settings: at 1 µM
[8] = molecular target: Tyrosine-protein kinase BTK (Homo sapiens) (UniProt Q06187); settings: at 0.1 µM
[9] = molecular target: Tyrosine-protein kinase BTK (Homo sapiens) (UniProt Q06187); settings: at 1 µM
[10] = molecular target: Tyrosine-protein kinase CSK (Homo sapiens) (UniProt P41240); settings: at 0.1 µM
[11] = molecular target: Tyrosine-protein kinase CSK (Homo sapiens) (UniProt P41240); settings: at 1 µM
[12] = molecular target: T2, Discoidin domain-containing receptor 2 (Homo sapiens) (UniProt Q16832); settings: at 0.1 µM
T2 sequence (whole entry): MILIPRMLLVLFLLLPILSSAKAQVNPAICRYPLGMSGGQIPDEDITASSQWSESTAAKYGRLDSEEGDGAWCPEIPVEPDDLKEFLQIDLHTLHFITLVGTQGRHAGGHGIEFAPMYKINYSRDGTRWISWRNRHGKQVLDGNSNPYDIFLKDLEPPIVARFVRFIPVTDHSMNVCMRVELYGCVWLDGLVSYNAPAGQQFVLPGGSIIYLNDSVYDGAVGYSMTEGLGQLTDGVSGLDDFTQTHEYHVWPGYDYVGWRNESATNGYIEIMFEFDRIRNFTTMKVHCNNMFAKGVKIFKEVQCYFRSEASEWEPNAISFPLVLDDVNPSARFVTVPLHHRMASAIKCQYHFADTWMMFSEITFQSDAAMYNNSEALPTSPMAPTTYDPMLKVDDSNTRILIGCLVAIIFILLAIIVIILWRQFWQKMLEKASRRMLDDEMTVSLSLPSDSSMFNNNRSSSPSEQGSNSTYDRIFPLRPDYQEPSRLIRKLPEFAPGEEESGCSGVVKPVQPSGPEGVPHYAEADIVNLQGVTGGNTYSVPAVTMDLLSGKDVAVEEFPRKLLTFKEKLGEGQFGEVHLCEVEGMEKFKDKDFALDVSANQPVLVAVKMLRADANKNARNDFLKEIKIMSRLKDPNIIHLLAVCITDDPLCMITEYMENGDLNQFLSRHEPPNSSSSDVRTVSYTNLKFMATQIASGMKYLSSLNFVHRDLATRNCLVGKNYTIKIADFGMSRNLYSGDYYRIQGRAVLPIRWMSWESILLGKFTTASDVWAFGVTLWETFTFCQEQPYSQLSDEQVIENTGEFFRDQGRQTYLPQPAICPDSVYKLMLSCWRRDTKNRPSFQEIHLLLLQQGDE

[13] = molecular target: T2, Discoidin domain-containing receptor 2 (Homo sapiens); settings: at 1 µM
[14] = molecular target: Epidermal growth factor receptor (Homo sapiens) (UniProt P00533); settings: at 0.1 µM
[15] = molecular target: Epidermal growth factor receptor (Homo sapiens) (UniProt P00533); settings: at 1 µM
[16] = tested on: Epidermal growth factor receptor (Homo sapiens), P00533 [L858R]; settings: at 0.1 µM
[17] = tested on: Epidermal growth factor receptor (Homo sapiens), P00533 [L858R]; settings: at 1 µM
[18] = tested on: Epidermal growth factor receptor (Homo sapiens), P00533 [L861Q]; settings: at 0.1 µM
[19] = tested on: Epidermal growth factor receptor (Homo sapiens), P00533 [L861Q]; settings: at 1 µM
[20] = tested on: Epidermal growth factor receptor (Homo sapiens), P00533 [T790M]; settings: at 0.1 µM

Chain of Epidermal growth factor receptor (Homo sapiens), P00533 [L861Q] (P00533 whole entry L861Q): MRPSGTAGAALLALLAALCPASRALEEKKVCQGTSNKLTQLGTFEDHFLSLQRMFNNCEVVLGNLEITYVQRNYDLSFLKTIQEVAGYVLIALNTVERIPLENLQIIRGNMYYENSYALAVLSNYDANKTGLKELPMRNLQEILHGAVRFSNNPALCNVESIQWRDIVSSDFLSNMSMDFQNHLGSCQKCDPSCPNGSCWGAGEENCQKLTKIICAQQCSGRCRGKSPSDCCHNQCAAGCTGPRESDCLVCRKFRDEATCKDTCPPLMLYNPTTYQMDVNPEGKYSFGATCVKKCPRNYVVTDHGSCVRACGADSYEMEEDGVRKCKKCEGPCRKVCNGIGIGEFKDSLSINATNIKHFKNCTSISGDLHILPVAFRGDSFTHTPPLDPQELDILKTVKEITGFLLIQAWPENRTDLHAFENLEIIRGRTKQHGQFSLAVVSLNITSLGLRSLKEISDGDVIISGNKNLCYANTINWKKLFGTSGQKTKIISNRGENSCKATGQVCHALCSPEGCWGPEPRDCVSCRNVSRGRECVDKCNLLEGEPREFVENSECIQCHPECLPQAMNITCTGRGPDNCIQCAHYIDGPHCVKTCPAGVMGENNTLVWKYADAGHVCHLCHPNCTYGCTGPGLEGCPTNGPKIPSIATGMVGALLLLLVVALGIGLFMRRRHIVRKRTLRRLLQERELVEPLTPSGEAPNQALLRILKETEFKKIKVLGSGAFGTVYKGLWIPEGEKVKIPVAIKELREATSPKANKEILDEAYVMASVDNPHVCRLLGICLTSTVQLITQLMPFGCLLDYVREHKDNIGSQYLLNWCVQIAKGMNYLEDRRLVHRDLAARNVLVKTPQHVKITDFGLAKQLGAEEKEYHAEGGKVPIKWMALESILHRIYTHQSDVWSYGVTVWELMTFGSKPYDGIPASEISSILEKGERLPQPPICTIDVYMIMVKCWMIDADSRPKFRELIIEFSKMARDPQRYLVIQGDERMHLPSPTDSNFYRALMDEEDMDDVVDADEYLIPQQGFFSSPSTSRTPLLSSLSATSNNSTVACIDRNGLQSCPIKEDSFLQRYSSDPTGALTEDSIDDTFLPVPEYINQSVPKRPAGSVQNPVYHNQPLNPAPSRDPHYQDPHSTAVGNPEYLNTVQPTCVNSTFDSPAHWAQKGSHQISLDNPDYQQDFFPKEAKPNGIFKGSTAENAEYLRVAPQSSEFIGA
Chain of Epidermal growth factor receptor (Homo sapiens) (P00533 whole entry): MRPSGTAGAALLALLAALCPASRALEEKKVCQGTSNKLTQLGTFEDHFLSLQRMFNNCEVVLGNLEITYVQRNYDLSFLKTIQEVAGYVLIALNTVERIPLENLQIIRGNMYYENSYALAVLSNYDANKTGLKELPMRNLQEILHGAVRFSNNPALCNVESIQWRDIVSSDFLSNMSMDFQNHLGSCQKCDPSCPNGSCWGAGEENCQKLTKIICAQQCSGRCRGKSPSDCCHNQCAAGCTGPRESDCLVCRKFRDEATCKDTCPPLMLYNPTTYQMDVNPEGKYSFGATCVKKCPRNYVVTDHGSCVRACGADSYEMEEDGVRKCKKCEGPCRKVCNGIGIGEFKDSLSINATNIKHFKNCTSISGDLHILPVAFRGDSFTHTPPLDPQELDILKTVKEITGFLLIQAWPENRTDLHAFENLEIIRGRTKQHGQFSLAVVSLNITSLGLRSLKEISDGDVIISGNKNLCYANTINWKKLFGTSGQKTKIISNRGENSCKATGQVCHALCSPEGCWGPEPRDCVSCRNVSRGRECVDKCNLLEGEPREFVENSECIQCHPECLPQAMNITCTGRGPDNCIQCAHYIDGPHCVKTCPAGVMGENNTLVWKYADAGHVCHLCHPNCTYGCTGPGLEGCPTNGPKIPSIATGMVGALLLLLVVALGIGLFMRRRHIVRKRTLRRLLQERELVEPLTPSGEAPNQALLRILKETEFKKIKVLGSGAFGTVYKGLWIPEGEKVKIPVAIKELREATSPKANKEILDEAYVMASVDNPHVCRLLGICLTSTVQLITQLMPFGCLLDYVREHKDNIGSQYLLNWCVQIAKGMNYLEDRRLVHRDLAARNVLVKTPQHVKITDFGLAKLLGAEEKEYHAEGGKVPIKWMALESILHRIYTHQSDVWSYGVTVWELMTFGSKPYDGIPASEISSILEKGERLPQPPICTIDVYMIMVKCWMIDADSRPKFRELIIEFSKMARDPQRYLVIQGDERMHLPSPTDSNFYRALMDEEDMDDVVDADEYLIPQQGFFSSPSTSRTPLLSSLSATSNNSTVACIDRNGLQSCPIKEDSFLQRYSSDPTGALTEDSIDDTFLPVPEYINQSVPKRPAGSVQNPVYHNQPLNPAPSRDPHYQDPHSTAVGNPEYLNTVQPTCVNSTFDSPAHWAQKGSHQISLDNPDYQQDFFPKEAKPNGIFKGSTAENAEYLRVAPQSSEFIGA
Chain of Tyrosine-protein kinase receptor UFO (Homo sapiens) (P30530 whole entry): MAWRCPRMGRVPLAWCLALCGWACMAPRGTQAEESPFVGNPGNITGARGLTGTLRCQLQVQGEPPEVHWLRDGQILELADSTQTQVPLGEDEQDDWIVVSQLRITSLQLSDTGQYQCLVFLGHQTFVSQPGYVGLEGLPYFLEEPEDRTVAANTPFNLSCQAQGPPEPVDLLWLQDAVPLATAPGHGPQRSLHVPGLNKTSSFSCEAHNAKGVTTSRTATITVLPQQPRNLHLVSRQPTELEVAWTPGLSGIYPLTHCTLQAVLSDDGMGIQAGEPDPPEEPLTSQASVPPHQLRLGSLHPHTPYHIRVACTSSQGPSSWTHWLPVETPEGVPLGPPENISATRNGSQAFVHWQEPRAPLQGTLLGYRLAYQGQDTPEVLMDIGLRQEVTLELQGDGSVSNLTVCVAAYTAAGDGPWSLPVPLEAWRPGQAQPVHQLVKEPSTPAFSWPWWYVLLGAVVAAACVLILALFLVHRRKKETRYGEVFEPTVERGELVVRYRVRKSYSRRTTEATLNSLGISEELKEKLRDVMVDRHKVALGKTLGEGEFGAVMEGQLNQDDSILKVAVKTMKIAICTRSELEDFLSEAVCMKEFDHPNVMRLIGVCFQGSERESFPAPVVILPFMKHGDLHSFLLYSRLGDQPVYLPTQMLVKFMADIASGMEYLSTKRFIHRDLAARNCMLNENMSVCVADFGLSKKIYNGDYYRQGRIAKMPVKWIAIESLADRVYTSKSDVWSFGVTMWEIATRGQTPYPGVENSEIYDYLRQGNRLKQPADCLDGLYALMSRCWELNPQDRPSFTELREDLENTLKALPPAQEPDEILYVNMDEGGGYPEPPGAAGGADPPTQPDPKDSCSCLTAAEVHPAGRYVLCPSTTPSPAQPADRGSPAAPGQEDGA
Chain of Epidermal growth factor receptor (Homo sapiens), P00533 [L858R] (P00533 whole entry L858R): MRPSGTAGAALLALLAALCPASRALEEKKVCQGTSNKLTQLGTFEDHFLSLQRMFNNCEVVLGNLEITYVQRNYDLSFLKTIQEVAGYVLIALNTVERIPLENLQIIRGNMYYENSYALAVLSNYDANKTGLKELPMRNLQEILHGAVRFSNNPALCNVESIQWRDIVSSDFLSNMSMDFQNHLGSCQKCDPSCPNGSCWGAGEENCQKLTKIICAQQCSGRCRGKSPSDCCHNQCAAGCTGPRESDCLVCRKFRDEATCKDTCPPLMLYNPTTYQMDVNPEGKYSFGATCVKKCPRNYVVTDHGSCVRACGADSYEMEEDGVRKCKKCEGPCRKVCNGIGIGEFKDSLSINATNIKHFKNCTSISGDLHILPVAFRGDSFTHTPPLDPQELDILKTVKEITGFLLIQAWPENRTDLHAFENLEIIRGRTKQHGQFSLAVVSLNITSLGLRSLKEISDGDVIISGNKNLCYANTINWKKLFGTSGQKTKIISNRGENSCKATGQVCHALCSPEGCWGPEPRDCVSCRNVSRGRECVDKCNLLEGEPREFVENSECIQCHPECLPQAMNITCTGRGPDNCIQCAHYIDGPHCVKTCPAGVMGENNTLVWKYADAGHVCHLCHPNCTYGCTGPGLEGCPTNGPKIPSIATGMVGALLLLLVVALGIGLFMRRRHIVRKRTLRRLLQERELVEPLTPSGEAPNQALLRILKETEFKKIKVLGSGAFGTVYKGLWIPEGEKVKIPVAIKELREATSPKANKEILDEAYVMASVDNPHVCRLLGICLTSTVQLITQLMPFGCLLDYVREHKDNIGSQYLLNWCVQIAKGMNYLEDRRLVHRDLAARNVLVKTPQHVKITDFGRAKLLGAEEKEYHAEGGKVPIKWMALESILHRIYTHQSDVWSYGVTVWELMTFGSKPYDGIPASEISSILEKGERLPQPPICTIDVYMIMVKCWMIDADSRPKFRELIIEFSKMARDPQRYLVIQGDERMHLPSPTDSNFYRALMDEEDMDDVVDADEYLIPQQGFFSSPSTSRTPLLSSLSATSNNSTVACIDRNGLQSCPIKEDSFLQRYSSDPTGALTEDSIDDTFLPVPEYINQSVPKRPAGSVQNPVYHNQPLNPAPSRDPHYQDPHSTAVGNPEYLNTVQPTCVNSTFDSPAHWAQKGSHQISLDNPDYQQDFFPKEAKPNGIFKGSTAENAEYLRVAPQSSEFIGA
Chain of Tyrosine-protein kinase CSK (Homo sapiens) (P41240 2-450 limits assumed): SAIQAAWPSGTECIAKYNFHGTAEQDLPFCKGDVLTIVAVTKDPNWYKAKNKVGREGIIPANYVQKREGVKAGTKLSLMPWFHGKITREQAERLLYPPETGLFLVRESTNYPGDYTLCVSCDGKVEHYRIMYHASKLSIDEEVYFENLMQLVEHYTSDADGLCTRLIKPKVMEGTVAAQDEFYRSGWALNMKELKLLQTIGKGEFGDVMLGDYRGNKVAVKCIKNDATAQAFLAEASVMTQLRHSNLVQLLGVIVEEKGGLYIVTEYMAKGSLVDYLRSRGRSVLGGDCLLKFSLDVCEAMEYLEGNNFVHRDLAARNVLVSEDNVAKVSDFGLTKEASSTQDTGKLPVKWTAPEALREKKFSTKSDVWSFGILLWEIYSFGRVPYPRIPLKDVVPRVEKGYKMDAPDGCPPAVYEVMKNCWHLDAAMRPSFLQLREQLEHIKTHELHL

Row | SMILES | inhibition [1] [%] | inhibition [2] [%] | inhibition [3] [%] | inhibition [4] [%] | inhibition [5] [%] | inhibition [6] [%] | inhibition [7] [%] | inhibition [8] [%] | inhibition [9] [%] | inhibition [10] [%] | inhibition [11] [%] | inhibition [12] [%] | inhibition [13] [%] | inhibition [14] [%] | inhibition [15] [%] | inhibition [16] [%] | inhibition [17] [%] | inhibition [18] [%] | inhibition [19] [%] | inhibition [20] [%]
1 | COC(=O)Nc1nc2ccc(Oc3ccc(NC(=O)Nc4cccc(Cl)c4)cc3)cc2[nH]1 | 6.96 | 0.1 | 1.79 | 1.98 | 1.28 | 0.55 | -0.38 | 0.06 | -0.37 | 1.23 | 5.95 | 84.2 | 85.2 | 3.42 | 7.64 | -0.65 | 2.43 | -0.21 | -0.8 | -1.18
2 | c1ccc(-c2nc3n(c2-c2ccc4c(c2)OCO4)CCC3)nc1 | -5.46 | 0.54 | 3.25 | -1.29 | 1 | 0.9 | 2.26 | -0.42 | -1.35 | 1.01 | 1.76 | 0.99 | 0.78 | 1.53 | 0.21 | 0.88 | -1.2 | 0.86 | 1.07 | 0.12
3 | CC(C)COC(=O)c1ccc2c(c1)/C(=C/Nc1ccc(S(N)(=O)=O)cc1)C(=O)N2 | 13.2 | 1.11 | 28.6 | 0.73 | -1.5 | -2.24 | -2.63 | -1.47 | -1.1 | -2.24 | -1.85 | -1.05 | 2.05 | 1.64 | 4.58 | -0.29 | 0.49 | -1.62 | -0.46 | -1.76
4 | Fc1ccc(-c2nn3ccccc3c2-c2ccncc2)cc1 | 0.78 | 0.92 | 2.66 | -1.75 | 1.42 | -1.18 | 7.58 | -2.02 | -1.29 | -0.04 | 2.22 | 1.72 | 5.54 | – | – | – | – | – | – | –
5 | COc1cccc(-c2c[nH]c3c(N/N=C/c4ccncc4)ncnc23)c1 | 3.21 | 7.63 | 57.9 | 8.13 | 45.1 | 2.51 | 4.81 | 0.88 | 2.48 | 4.78 | 17.3 | 3.82 | 14.8 | 7.02 | 41.9 | 30.4 | 82.3 | 8.35 | 45.4 | 1.02
6 | N#Cc1c(NC(=O)c2ccc(F)cc2)sc2c1CCCC2 | -1.26 | 0.68 | 1.75 | 1.31 | 0.33 | -0.11 | -2 | -1.3 | -0.45 | 1.81 | 0.65 | 0.36 | -0.2 | 0.63 | 1.78 | 0.66 | 2.49 | -0.06 | -1.78 | -0.49
7 | CC(=O)Nc1cccc(C#Cc2cncnc2Nc2ccc(OCc3cccc(F)c3)c(Cl)c2)c1 | 1.6 | 2.4 | 1.37 | 0.73 | 4.15 | 1.35 | 1.55 | 2.74 | 5.12 | 5.08 | -1.85 | 4.51 | 7.91 | – | – | – | – | – | – | –
